The source made the active and inactive calls.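 The calls were made as follows, unless noted: active = inhibition at or above 50% at 10 µM; inactive = inhibition below 50%.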
Legend:
[1] = inhibitors of TNFa-induced NFkB p65 translocation, primary screen, imaging, HUVEC, MLSMR starter and 10KST1 sets (AID 438;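 active = inhibition above 20% together with a positive visual image hit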;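 also: compound added about 3h40 before a 20 min TNFalpha stimulation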;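 as to inhibition: signal is the nuclear over cytoplasmic p65 intensity ratio per well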); settings: HUVEC TNFa-induced p65 nuclear translocation; cell count: measured here: nuclei count (cytotoxicity indicator), at 2.08 µM; inhibition: at 2 µM, stronger effect = higher value, 0% TNFa-plus-vehicle, 100% no-TNFa wells
[2] = reduction of polyQ htt aggregates in cells – imaging, exon1htt(103Q)mCFP cells, high-content imaging, primary screen (AID 483;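 active = visual image review flags a hit and inhibition of aggregation exceeds 20%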;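 also: compound exposure lasted 3 days before fixation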;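 as to nuclei count: percent of the per-plate median nuclei count of sample wells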); settings: exon1htt(103Q)mCFP cell line, aggregate imaging, at 2 µM; inhibition of aggregation: stronger effect = higher value; nuclei count: measured here: cell count, toxicity
[3] = endothelial E-selectin expression blockers – imaging, HUVEC, immunofluorescence, MLSMR starter and 10KST1 sets, primary screen (AID 487;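 active = visually confirmed hit in the image check and inhibition above 20%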;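 as to inhibition: signal is fraction of cell area covered by stained E-selectin grains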;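 as to nuclei count: 100% = median nuclei count of all wells on the same plate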); settings: HUVEC TNFalpha-induced E-selectin immunofluorescence imaging, at 2 µM; inhibition: stronger effect = higher value; nuclei count: measured here: cell number, toxicity
[4] = molecular target: Voltage-gated potassium channel subunit beta-2 (Rattus norvegicus) (UniProt P62483); experiment: inhibitors of rat Kvbeta2 reductase activity – biochemical, NADPH fluorescence, primary screen (AID 622;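 active = fluorescence slope higher than the sample average by over 3 SD, cut at about -0.22 in these data, passing the limit was not always enough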;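 also: slope of raw intensity against log time taken from 70 to 1610 s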); settings: recombinant KvBeta, 4-cyanobenzaldehyde reduction, at 10 µM, stronger effect = higher value
[5] = molecular target: Voltage-gated potassium channel subunit beta-2 (Rattus norvegicus) (UniProt P62483); experiment: enhancers of rat Kvbeta2 NADPH turnover – biochemical, NADPH fluorescence, primary screen (AID 623;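 active = NADPH fluorescence slope more negative than the mean of all samples by about 3 SD, 99.7% confidence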;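 also: fluorescence intensity change per second fitted from 20 to 320 s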); settings: Recombinant KvBeta, NADPH fluorescence decrease slope, 10 min; at 10 µM; stronger effect = lower value
[6] = molecular target: Alpha-2C adrenergic receptor (Homo sapiens) (UniProt P18825); experiment: compounds altering alpha2C-coupled GIRK flux – cell-based, HEK293 alpha2C/GIRK1/2, thallium flux, primary screen (AID 624;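 active = fluorescence slope after compound addition differing from the mean of all screened samples at 99.7% confidence, in either direction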;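 also: slope of fluorescence ratio to pre-addition baseline per second over 15 to 24 s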); settings: thallium flux BTC fluorescence, at 10 µM, actives lie on both sides
[7] = blockers of RIG-like receptor reporter activation – cell-based, Sendai virus stimulus, luciferase, 10K MLSCN set, TLR/RLR signaling modifier project, primary screen (AID 602276); settings: HEK293 RL24 IRF3 luciferase reporter, at 10 µM, stronger effect = higher value;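 also: firefly luciferase from ISG56 promoter only with Renilla not read in this screen; 0% = Sendai virus plus DMSO and 100% = medium plus DMSO without virus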
[8] = TLR3 IRF3 reporter activation blockers – cell-based, poly I:C stimulus, luciferase, 10K MLSCN set, primary screen (AID 602277;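 active = inhibition of the reporter signal at or above 50%; inactive = inhibition below 50%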); settings: HEK293-TLR3 RL24 IRF3 luciferase reporter, at 10 µM, stronger effect = higher value

Voltage-gated potassium channel subunit beta-2 (Rattus norvegicus), sequence (P62483 whole entry, looked up): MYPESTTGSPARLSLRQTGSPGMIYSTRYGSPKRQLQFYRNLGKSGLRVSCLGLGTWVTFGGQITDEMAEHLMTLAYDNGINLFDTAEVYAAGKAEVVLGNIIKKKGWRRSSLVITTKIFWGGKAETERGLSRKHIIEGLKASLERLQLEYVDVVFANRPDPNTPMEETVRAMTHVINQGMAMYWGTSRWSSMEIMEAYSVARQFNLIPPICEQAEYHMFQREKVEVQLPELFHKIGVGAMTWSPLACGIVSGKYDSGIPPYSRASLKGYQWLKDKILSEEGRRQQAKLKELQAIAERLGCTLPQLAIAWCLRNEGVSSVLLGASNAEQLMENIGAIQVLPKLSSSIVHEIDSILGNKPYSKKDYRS
Alpha-2C adrenergic receptor (Homo sapiens), sequence (P18825 whole entry, looked up): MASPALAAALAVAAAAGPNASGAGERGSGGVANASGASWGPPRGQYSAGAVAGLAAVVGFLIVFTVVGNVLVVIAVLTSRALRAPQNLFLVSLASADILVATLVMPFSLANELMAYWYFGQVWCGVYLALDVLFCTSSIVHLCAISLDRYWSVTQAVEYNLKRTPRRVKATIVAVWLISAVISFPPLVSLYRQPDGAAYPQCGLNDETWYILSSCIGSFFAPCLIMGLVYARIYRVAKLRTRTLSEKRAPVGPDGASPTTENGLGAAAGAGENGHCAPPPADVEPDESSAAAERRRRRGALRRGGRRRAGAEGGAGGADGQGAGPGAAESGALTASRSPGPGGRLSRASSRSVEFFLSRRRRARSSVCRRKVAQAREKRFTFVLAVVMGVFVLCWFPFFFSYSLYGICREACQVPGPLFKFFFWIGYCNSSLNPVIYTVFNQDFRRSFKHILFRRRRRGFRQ

| SMILES | cell count [1] | inhibition [1] | inhibition of aggregation [2] | nuclei count [2] [%] | inhibition [3] | nuclei count [3] [%] | fluorescence slope [4] | NADPH fluorescence slope [5] | slope [6] | inhibition [7] | inhibition [8] |
| --- | --- | --- | --- | --- | --- | --- | --- | --- | --- | --- | --- |
| COc1cccc(C(=O)OCn2nnc3ccccc3c2=O)c1 | 592 | -5.6% (inactive) | 16.9% (inactive) | 89.6 | -14.7% (inactive) | 119 | -0.616 (inactive) | 4.3e-05 (inactive) | 0.00615 (inactive) | 17.1% (inactive) | 31.3% (inactive) |
| S=C(c1ccc(-c2cc(Cl)ccc2Cl)o1)N1CCOCC1 | 365 | -10.4% (inactive) | -14% (inactive) | 111 | -53.8% (inactive) | 113 | -0.523 (inactive) | -6e-06 (inactive) | 0.00341 (inactive) | 21.6% (inactive) | 8.92% (inactive) |
| COc1cc(C2c3c(oc4ccccc4c3=O)C(=O)N2c2ccc(C)cn2)ccc1O (stereo not drawn) | 464 | 2.1% (inactive) | 8.8% (inactive) | 107 | -49% (inactive) | 122 | -0.598 (inactive) | -4.5e-05 (inactive) | 0.00645 (inactive) | -5.41% (inactive) | 7.4% (inactive) |
| CCOc1ccc(-c2nc(C#N)c(N3CCN(C)CC3)o2)cc1 | 447 | 7.9% (inactive) | -9.4% (inactive) | 102 | -123% (inactive) | 127 | -0.415 (inactive) | -1.8e-05 (inactive) | 0.00522 (inactive) | 10.5% (inactive) | 11% (inactive) |
| COCCNC(=O)Cn1cc2c(n1)CCCCC2 | 623 | 5.8% (inactive) | -19.8% (inactive) | 110 | -23.5% (inactive) | 98.4 | -0.529 (inactive) | -8.7e-05 (inactive) | 0.00598 (inactive) | 7.33% (inactive) | 31.3% (inactive) |
| Cc1cccc(-c2cc3nc4c(c(N5CCC6(CC5)OCCO6)n3n2)CCCC4)c1 | 627 | -5.5% (inactive) | 19.8% (inactive) | 116 | -139% (inactive) | 156 | -0.419 (inactive) | 4.7e-05 (inactive) | 0.00699 (inactive) | -1.5% (inactive) | -27.3% (inactive) |
| CC(=O)Nc1ccc(S(=O)(=O)CCC#N)cc1 | 424 | 7.2% (inactive) | 2.2% (inactive) | 90.4 | -113% (inactive) | 107 | -0.482 (inactive) | -3.9e-05 (inactive) | 0.00638 (inactive) | 11.9% (inactive) | 20% (inactive) |
| COC(=O)CSc1nnc(-c2ccncc2)o1 | 366 | -6.8% (inactive) | -4.1% (inactive) | 94.2 | -16.8% (inactive) | 106 | -0.46 (inactive) | -4.6e-05 (inactive) | 0.00309 (inactive) | 6.97% (inactive) | 32.3% (inactive) |
| Cc1ccc(C)c(S(=O)(=O)NCc2cccnc2)c1 | 597 | -0.6% (inactive) | -6.9% (inactive) | 114 | -89.8% (inactive) | 119 | -0.467 (inactive) | -5.5e-05 (inactive) | 0.00658 (inactive) | 141% (active) | 100% (active) |
| O=C(CCC1COc2ccccc2O1)NCC1COc2ccccc2O1 (stereo not drawn) | 568 | 2.4% (inactive) | -5.5% (inactive) | 117 | -72.2% (inactive) | 85.5 | -0.499 (inactive) | -2.5e-05 (inactive) | 0.0058 (inactive) | 13.4% (inactive) | 19.2% (inactive) |
| CC(C)(Oc1ccc(Cl)cc1)C(=O)NC1CCSC1=O (stereo not drawn) | 620 | -7.5% (inactive) | -23.8% (inactive) | 112 | -63.4% (inactive) | 103 | -0.502 (inactive) | -2.8e-05 (inactive) | 0.00406 (inactive) | 10.9% (inactive) | 15.9% (inactive) |
| CCOC(=O)N1CCC(NC(=O)CCN2C(=O)COc3ccccc32)CC1 | 322 | -2.6% (inactive) | 11.5% (inactive) | 106 | -22.4% (inactive) | 127 | -0.27 (inactive) | 1.7e-05 (inactive) | 0.00554 (inactive) | 17% (inactive) | 17.2% (inactive) |
| COc1ccc(NC(=O)CCc2nc(-c3ccccc3F)no2)cc1 | 729 | -1.7% (inactive) | 30% (active) | 94.6 | -8.4% (inactive) | 115 | -0.47 (inactive) | -2.2e-05 (inactive) | 0.00593 (inactive) | 4.66% (inactive) | 10.4% (inactive) |

Source: PubChem BioAssay
